Assay outcomes (PubChem)
HP1b chromo inh: inhibitors of HP1-beta chromodomain binding to methylated histone tails. P83916. AlphaScreen HP1-beta / biotin-H3K9me3 peptide binding. Potency, µM (top dose mostly 114 µM), inactives show top-dose activity change, negative = inhibition, most hits filed as inhibitors. 390,000 compounds, 0.56% hits. AID 540317; also: nearly all actives have a fitted effect of over 70% in size
Target sequence (P83916 whole entry, looked up): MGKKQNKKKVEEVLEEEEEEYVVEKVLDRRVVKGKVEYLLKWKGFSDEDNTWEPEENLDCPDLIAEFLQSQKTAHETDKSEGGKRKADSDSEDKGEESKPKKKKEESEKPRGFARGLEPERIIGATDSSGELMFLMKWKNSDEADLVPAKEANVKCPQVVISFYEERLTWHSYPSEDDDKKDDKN
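AlphaScreen: HP1-beta (50 nM) preformed 30 min with biotin-H3(1-18)K9me3 peptide (50 nM) in PBS pH 7.4, 0.01% Tween-20. Compound added for 30 min at RT, then streptavidin donor/nickel chelate acceptor beads (10 ug/mL) for 30 min.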
ALOX12 inh: ALOX12 (human) lipoxygenase inhibition | P18054 | purified 12hLO, xylenol orange hydroperoxide absorbance | Potency, µM (highest dose often 108 µM), inactives show at the top dose activity change, negative = inhibition, most hits filed as inhibitors | 580,000 compounds, 1.1% hits; also: % is scaled to controls: 0 for no effect and ±100 for the full control effect
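Purified human 12hLO (150 nM final) in 25 mM Hepes, 0.01% Triton X-100, pH 7.0 was preincubated 15 min at room temperature with compound. Then 40 uM arachidonic acid was added, 30 min. Hydroperoxide was read by Fe-XO absorbance ratio 573/405 nm.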
PLK1 PBD inh: inhibitors of human PLK1 polo-box domain binding. Plk1 PBD binding of FITC phosphopeptide, fluorescence polarization. Potency, µM, inactives show max response, negative = inhibition, hits mostly inhibitors. 360,000 compounds, 2.8% hits; also: series mostly up to about 57 µM; % is scaled to controls: 0 for no effect and ±100 for the full control effect; nearly all actives have a fitted effect of over 65% in size
G9a inh: G9a (human) methyltransferase inhibition; Q96KQ7; G9a H3K9 monomethylation, AlphaScreen, 2 h; Potency, µM (doses to about 102 µM), inactives show at the top dose activity, negative = inhibition, hits mostly inhibitors; 350,000 compounds, 8.8% hits; also: % is scaled to controls: 0 for no effect and ±100 for the full control effect; nearly all actives have a fitted effect of over 75% in size
Target sequence (Q96KQ7 913-1193 limits assumed): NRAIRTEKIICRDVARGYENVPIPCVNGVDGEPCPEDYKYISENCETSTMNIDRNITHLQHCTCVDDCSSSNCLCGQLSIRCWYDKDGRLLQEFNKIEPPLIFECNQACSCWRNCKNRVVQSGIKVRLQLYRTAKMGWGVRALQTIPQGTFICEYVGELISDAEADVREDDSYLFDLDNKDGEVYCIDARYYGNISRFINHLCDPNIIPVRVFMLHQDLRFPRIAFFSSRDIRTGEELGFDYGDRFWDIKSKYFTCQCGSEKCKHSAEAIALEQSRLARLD
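Readings reflect AlphaScreen signal from monomethyl-H3K9 antibody detection. HMT at 20 nM; substrate b-H3K9 500 nM; cofactor SAM 20 uM; 2 h RT reaction; compounds tested as titrations in qHTS with 15 min preincubation.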
JMJD2A Tudor inh: JMJD2A Tudor domain (human) inhibition | Potency, µM (titrated, usually from 114 µM), for inactives: top-dose activity change, negative = inhibition, actives largely listed as inhibitors | AlphaScreen JMJD2A-Tudor / H3K4me3 peptide binding | 390,000 compounds, 4.4% hits; also: % is scaled to controls: 0 for no effect and ±100 for the full control effect; nearly all actives have a fitted effect of over 50% in size
BAZ2B block: inhibitors of human BAZ2B bromodomain; Q9UIF8; AlphaScreen BAZ2B-H3K14Ac peptide displacement; Potency, µM (top dose mostly 114 µM), for the others: at the top dose activity change, negative = inhibition, actives largely listed as inhibitors; 360,000 compounds, 4.4% hits; AID 504333; also: % is scaled to controls: 0 for no effect and ±100 for the full control effect; nearly all actives have a fitted effect of over 60% in size
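Inhibition is scored as reduced AlphaScreen emission. The BAZ2B/b-H3(5-23)K14Ac complex (50 nM each) in PBS pH 7.4, 0.01% Tween-20 meets compound (up to 110 uM) for 30 min at RT before bead addition.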
TbPYK confirm: Trypanosoma brucei pyruvate kinase inhibition, cherry-pick confirmation; shares compounds with PLK1 PBD inh; recombinant TbPYK, Kinase-Glo ATP luminescence; Potency, µM (highest dose often 76.9 µM), without a hit: at the highest dose activity change, negative = inhibition, actives largely listed as inhibitors; 890 compounds, 67% hits; also: % is scaled to controls: 0 for no effect and ±100 for the full control effect; nearly all actives have a fitted effect of over 70% in size
TbPYK ADP-Glo: TbPYK inhibition, orthogonal confirmation; shares compounds with PLK1 PBD inh; recombinant TbPYK, ADP-Glo luminescence, 60 min; Potency, µM (highest dose often 76.9 µM), for inactives: top-dose activity change, negative = inhibition, hits mostly inhibitors; 890 compounds, 62% hits; also: % is scaled to controls: 0 for no effect and ±100 for the full control effect; nearly all actives have a fitted effect of over 75% in size
* marks the source's active call; other numbers are inactive results; [ ] = another dose, or the depositor's remark. A selection: hits, their analogues and other compounds. The true share with any hit is near 9%. Calls follow the shape of the dose curve; as a rule, active = well fitted curve in the direction sought with a large enough effect; inconclusive = small, poorly fitted or top-dose-only effect, or another doubt; inactive = no such curve, though single readings can be large; an effect the other way counts as inactive or inconclusive. Potency is read from the fitted curve at half-maximal effect.

For O=C1NC(=O)N(c2ccc(Cl)cc2)C(=O)/C1=C/c1coc2ccc(O)cc2c1=O the results were HP1b chromo inh -1%, ALOX12 inh inconclusive, PLK1 PBD inh 7.5µM*, G9a inh 16µM*, JMJD2A Tudor inh 100µM*, BAZ2B block -30%, TbPYK confirm inconclusive and TbPYK ADP-Glo inconclusive.
COc1ccc(N2C(=O)NC(=O)/C(=C/c3ccc([N+](=O)[O-])s3)C2=O)cc1 was read as HP1b chromo inh inconclusive, ALOX12 inh -73%, PLK1 PBD inh 3µM*, G9a inh 8.9µM*, JMJD2A Tudor inh 56µM*, BAZ2B block 40µM*, TbPYK confirm 6.3µM* and TbPYK ADP-Glo 13µM*.
CCOP(=O)(C(NC(=O)c1ccccc1Cl)=C(Cl)Cl)c1ccccc1 (stereo unspecified) was read as HP1b chromo inh 34%, ALOX12 inh -10%, PLK1 PBD inh -11%, G9a inh 11%, JMJD2A Tudor inh -22% and BAZ2B block -4%.
For CC[n+]1c(/C=C/C=C/c2ccc(N(C)C)cc2)sc2ccccc21 the results were HP1b chromo inh inconclusive, ALOX12 inh inconclusive, PLK1 PBD inh 0%, G9a inh 40µM*, JMJD2A Tudor inh 50µM*, BAZ2B block 35µM*, TbPYK confirm 32µM* and TbPYK ADP-Glo 10%.
`COc1ccccc1N1C(=O)NC(=O)/C(=C/c2ccc([N+](=O)[O-])s2)C1=O` gave HP1b chromo inh inconclusive, ALOX12 inh inconclusive, PLK1 PBD inh 3.4µM*, G9a inh 8.9µM*, JMJD2A Tudor inh 56µM*, BAZ2B block 35µM*, TbPYK confirm inconclusive and TbPYK ADP-Glo inconclusive.
Screening CC(=O)N1C[C@H](O)C[C@H]1C(=O)O returned HP1b chromo inh 28%, ALOX12 inh -10%, PLK1 PBD inh inconclusive, G9a inh -16%[59 µM], JMJD2A Tudor inh inconclusive and BAZ2B block 8%.
`CCCCSc1nnc([C@@H](N)Cc2c[nH]c3ccccc23)o1` gave ALOX12 inh -27%.
`CCc1nc2ccccc2c(=O)n1-c1ccc2ccccc2c1` gave HP1b chromo inh 44%, ALOX12 inh 5%, PLK1 PBD inh -4%, G9a inh -13%, JMJD2A Tudor inh 0% and BAZ2B block -5%.
`CC(=O)OC[C@]12CCC(C)=C[C@H]1O[C@@H]1[C@H](O)[C@@H](OC(C)=O)[C@@]2(C)[C@]12CO2` gave HP1b chromo inh 28%, ALOX12 inh 8%, PLK1 PBD inh -6%, G9a inh 37%[12.7 µM], JMJD2A Tudor inh -10% and BAZ2B block 5%.
`O=C1C(Cl)=CC(=Nc2ccc(O)cc2)C=C1Cl` gave HP1b chromo inh 14µM*, ALOX12 inh 0%, PLK1 PBD inh 27µM*, G9a inh inconclusive, JMJD2A Tudor inh 45µM*, BAZ2B block 32µM*, TbPYK confirm 16µM* and TbPYK ADP-Glo inconclusive.
Cc1ccc(C)c(N)c1 was read as HP1b chromo inh 65%, ALOX12 inh -5%, PLK1 PBD inh -2%, G9a inh -16%[0.501 µM], JMJD2A Tudor inh -9% and BAZ2B block 12%.
CC1CC(OP(O)(=S)c2ccc(N(C)C)cc2NC(=O)c2cccs2)CC(C)(C)C1 (stereo unspecified) was read as HP1b chromo inh inconclusive, ALOX12 inh 1%, PLK1 PBD inh 6µM*, G9a inh 4µM*, JMJD2A Tudor inh 56µM*, BAZ2B block 50µM*, TbPYK confirm 28µM* and TbPYK ADP-Glo 28µM*.
`COc1cc2[nH]c(=O)n(-c3ccccc3)c(=O)c2cc1OC` gave HP1b chromo inh 59%, ALOX12 inh 0%, PLK1 PBD inh -14%, G9a inh 13%[59 µM], JMJD2A Tudor inh -21% and BAZ2B block 2%.
For COc1cccc(N2C(=O)NC(=O)/C(=C/c3ccc([N+](=O)[O-])s3)C2=O)c1 the results were HP1b chromo inh 35µM*, ALOX12 inh inconclusive, PLK1 PBD inh 3µM*, G9a inh 11µM*, JMJD2A Tudor inh 22µM*, BAZ2B block 35µM*, TbPYK confirm 13µM* and TbPYK ADP-Glo 18µM*.
For O=C(Nc1sc2c(c1C(=O)Nc1ccc(Cl)cc1)CCCC2)c1cccs1 the results were HP1b chromo inh 24%, ALOX12 inh -25%, G9a inh 21%[59 µM], JMJD2A Tudor inh -9% and BAZ2B block -2%.
Screening C[C@@H]1CN([C@H](C)CO)C(=O)CCCn2nncc2CO[C@@H]1CN(C)C(=O)Oc1ccccc1 returned ALOX12 inh -5% and PLK1 PBD inh -17%.
Screening O=c1[nH]c(=O)n(-c2ccccc2Cl)c(O)c1C=NCCN1CCCCC1 returned HP1b chromo inh 55%, ALOX12 inh 4%, PLK1 PBD inh -13%, G9a inh -33%, JMJD2A Tudor inh -5% and BAZ2B block 4%.
Screening COc1ccc(N2C(=O)NC(=O)/C(=C\c3ccc([N+](=O)[O-])s3)C2=O)cc1 returned HP1b chromo inh 22µM*, ALOX12 inh 45µM*, PLK1 PBD inh 2.7µM*, G9a inh 7.9µM*, JMJD2A Tudor inh 22µM*, BAZ2B block 32µM*, TbPYK confirm 7.9µM* and TbPYK ADP-Glo 16µM*.
`COc1ccccc1NS(=O)(=O)c1cc(NC(=O)c2ccc(Cl)nc2)ccc1N1CCCC1` gave HP1b chromo inh inconclusive, PLK1 PBD inh 4.7µM*, JMJD2A Tudor inh 56µM*, TbPYK confirm 4.5µM* and TbPYK ADP-Glo 6.3µM*.
For COc1ccc(S(=O)(=O)N(C)C[C@H]2OCCCC[C@@H](C)Oc3ccc(N(C)C)cc3C(=O)N([C@H](C)CO)C[C@@H]2C)cc1 the results were ALOX12 inh inconclusive, PLK1 PBD inh -13%, TbPYK confirm 2.5µM* and TbPYK ADP-Glo 6.3µM*.
Screening C[N+](C)(C)CC1CCCc2ccccc2C1=O (stereo unspecified) returned HP1b chromo inh 43%, ALOX12 inh inconclusive, PLK1 PBD inh -5% and JMJD2A Tudor inh -2%.
